Fam108B counter = Fam108B inhibition, counter-screen for RBBP9 inhibitors | recombinant Fam108B, FP-Rh probe fluorescence polarization | inhibition, % at 9.51 µM | hit rate 0.33% among 300,000;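 active = inhibition above the screen mean inhibition plus 3 SD, computed separately per campaign, cut at about 18% in these data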;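 note: inhibitors lower polarization as less probe binds the enzyme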
LYPLA2 counter = blocks human lysophospholipase 2, a PME1 counter-screen; recombinant LYPLA2, FP-Rh probe fluorescence polarization; AID 2177; inhibition, % at 5.9 µM; hit rate 0.38% among 320,000; O95372;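 active = inhibition above the screen-wide mean plus 3 SD, limit set per campaign, cut at about 26% in these data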
Target sequence (O95372 whole entry, looked up): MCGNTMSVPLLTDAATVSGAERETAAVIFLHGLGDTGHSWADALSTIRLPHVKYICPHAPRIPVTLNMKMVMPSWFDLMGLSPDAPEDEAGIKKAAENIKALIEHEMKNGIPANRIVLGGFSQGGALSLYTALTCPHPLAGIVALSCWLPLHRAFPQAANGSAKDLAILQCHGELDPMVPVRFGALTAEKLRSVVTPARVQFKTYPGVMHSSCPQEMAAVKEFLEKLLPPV
PME-1 inh = PME-1 (human) inhibition | inhibition, % at 5.9 µM | hit rate 0.53% among 320,000 | recombinant PME-1, FP-Rh probe fluorescence polarization | Q9Y570;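 active = inhibition above the campaign mean of all compounds plus 3 SD, cut at about 26% in these data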;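 note: competitive labeling of PME-1 active site by serine hydrolase directed probe; inhibitors block probe labeling so polarization falls and inhibition rises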
LYPLA1 inh = blocks human lysophospholipase 1, a PME1 counter-screen; O75608; recombinant LYPLA1, FP-Rh probe fluorescence polarization; inhibition, % at 5.9 µM; hit rate 0.16% among 320,000;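 active = inhibition above the mean of all tested compounds plus 3 SD, set per campaign, cut at about 14% in these data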;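 note: inhibitors block serine hydrolase probe labeling of LYPLA1 so polarization falls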
Target sequence (O75608 whole entry, looked up): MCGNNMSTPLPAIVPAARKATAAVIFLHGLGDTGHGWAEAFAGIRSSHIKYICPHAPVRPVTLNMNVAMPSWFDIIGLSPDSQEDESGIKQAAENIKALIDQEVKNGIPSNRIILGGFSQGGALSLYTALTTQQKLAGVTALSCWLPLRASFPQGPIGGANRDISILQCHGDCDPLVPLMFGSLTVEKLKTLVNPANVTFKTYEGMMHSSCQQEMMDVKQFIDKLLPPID
PP5 primary = inhibitors of human protein phosphatase 5 (PP5); P53041; purified PP5c, OMFP substrate fluorescence; inhibition, % at 6.7 µM; hit rate 0.18% among 320,000; AID 1987;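 active = inhibition above the campaign's mean inhibition across all tested compounds plus 3 SD, cut at about 9.5% in these data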
PP1 counter = PP1-alpha (human) inhibition in PP5 counter-screen | P62136 | purified PP1alpha, OMFP fluorescence | inhibition, % at 6.7 µM | hit rate 0.9% among 320,000;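 active = inhibition above the mean inhibition of all tested compounds plus 3 SD, computed separately for each screening campaign, cut at about 15% in these data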
LYPLA1 conf = counter-screen for PME1 inhibitors: confirmation of human LYPLA1 inhibitors | hit rate 69% among 480 | inhibition, % at 5.9 µM | shares compounds with LYPLA1 inh | recombinant LYPLA1, FP-Rh probe fluorescence polarization;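 active = mean inhibition across replicates above the hit cutoff set in the primary screen, cut at about 15% in these data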;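 note: loss of FP-Rh probe labeling of LYPLA1 seen as lower polarization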
LYPLA2 conf = counter-screen for PME1 inhibitors: confirmation of human LYPLA2 inhibitors; inhibition, % at 5.9 µM; shares compounds with LYPLA2 counter; hit rate 72% among 1,100; recombinant LYPLA2, FP-Rh probe fluorescence polarization;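 active = mean inhibition across replicates above the hit cutoff set in the primary screen, cut at about 26% in these data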;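 note: blocked labeling of the enzyme by serine hydrolase FP-Rh probe lowers polarization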
Of the large screens only hits and unclear results are named; the others gave an inactive call (follow-up assays come after a bar, where shown). Most compounds without a hit are left out; they make up all but 1.8% or so of the library.

N=C1/C(=C\c2ccc(-c3cc(Cl)cc(Cl)c3)o2)C(=O)N=C2SC=C(c3ccccc3)N12	none
O=C1[C@H]2[C@@H](/C=C/c3ccccc3)N3C(=O)CN(Cc4ccccn4)C(=O)[C@@]3(Cc3ccccc3)[C@H]2C(=O)N1c1ccccc1	none
Cc1c(NC(=O)c2ccc(-c3ccccc3)cc2)cccc1C(=O)O	none
Cc1cc(NC(=O)CSCC(=O)Nc2cccc(S(=O)(=O)N3CCCCCC3)c2)no1	none
CC(C)CCN(C(=O)c1ccc(Br)cc1)c1c(N)n(Cc2ccccc2)c(=O)[nH]c1=O	none (no result: Fam108B counter)
COc1ccc(N2CCN(c3oc(-c4ccco4)nc3C#N)CC2)cc1	none
CCC(=O)N1CCN(c2ccc(NC(=S)NC(=O)c3cccc([N+](=O)[O-])c3)cc2)CC1	LYPLA2 counter 58.0, LYPLA1 inh 39.0 | LYPLA1 conf 32.5 | LYPLA2 conf 54.9
COC(=O)CCC(=O)OC1(C)C(=O)C=C2C=C(C3CC3)N(CCc3c[nH]c4ccccc34)C=C2C1=O (stereo unspecified)	none
COc1cc2cc(CCOC(=O)c3ccco3)oc(=O)c2cc1OC	none (no result: Fam108B counter)
COc1ccc(N2CCN(C(=O)C3CCC(Cn4c(=S)[nH]c5ccccc5c4=O)CC3)CC2)cc1 (stereo unspecified)	LYPLA2 counter 83.1, LYPLA1 inh 39.8 | LYPLA1 conf 43.1 | LYPLA2 conf 84.1
NC(=O)C1CCN(C2=C(NS(=O)(=O)c3ccccc3)C(=O)c3ccccc3C2=O)CC1	none
CC(=O)C1=C(O)C(=O)N(Cc2ccco2)C1c1ccccc1 (stereo unspecified)	none
O=S(=O)(Nc1ccc(C(F)(F)F)cn1)c1ccccc1	none
COc1ccc(CCN(C)C(=O)CNC(=O)Cc2cccc3ccccc23)cc1OC	none
CCC(=O)N1CCc2cc(S(=O)(=O)CCC(=O)N3CCN(c4ccc(F)cc4)CC3)ccc21	none
CCCCCCc1c(O)c2ccccc2[nH]c1=O	none
CCNc1cc(O)ccc1C	LYPLA2 counter 40.2, PME-1 inh 30.6, LYPLA1 inh 30.8 (no result: Fam108B counter) | LYPLA1 conf 14.8 | LYPLA2 conf inactive
Cc1ccc(-n2c(SCC(=O)Nc3ccc4c5c(cccc35)CC4)nc(O)c(C)c2=O)cc1	none
COc1ccc(COC(=O)c2ccc(Cl)c(S(=O)(=O)N3CC(C)OC(C)C3)c2)cc1 (stereo unspecified)	none
Cc1ccc(CN2CCN(/N=C\c3cccc([N+](=O)[O-])c3)CC2)cc1	LYPLA2 counter 28.2, LYPLA1 inh 16.6 | LYPLA1 conf 19.1 | LYPLA2 conf 35.0
Cc1ccc(OCC(=O)N2CCN(C(=O)CCC3CCCC3)CC2)cc1	LYPLA2 counter 26.6, LYPLA1 inh 61.3 | LYPLA1 conf 66.2 | LYPLA2 conf inactive
O=C(/C=C/c1ccc(Br)cc1)N1CCN(c2cccc(C(F)(F)F)c2)CC1	LYPLA2 counter 77.9, LYPLA1 inh 46.3 | LYPLA1 conf 48.8 | LYPLA2 conf 62.9
NC(=O)c1cc([N+](=O)[O-])ccc1NCC1CCCCC1	LYPLA2 counter 42.7, LYPLA1 inh 24.5 | LYPLA1 conf 30.6 | LYPLA2 conf 37.3
O=C1CCCC2=C1Sc1ccc(Cl)cc1N2	none
COc1cc2[nH]c(=O)n(CCCCCC(=O)N3CC=C(c4ccccc4)CC3)c(=O)c2cc1OC	LYPLA1 inh 17.0 | LYPLA1 conf 17.6
C(=C\c1ccccc1)/CN1CCN(c2ncnc3c2oc2ccccc23)CC1	LYPLA2 counter 35.4, LYPLA1 inh 15.1 | LYPLA1 conf 22.9 | LYPLA2 conf 32.2
O=C(CSc1nc(=O)n(CCCN2CCOCC2)c2c1CCC2)Nc1ccc([N+](=O)[O-])cc1	none
Cc1ccc(OC(C)C(=O)Nc2ccc(F)cc2)c([N+](=O)[O-])n1 (stereo unspecified)	none (no result: Fam108B counter)
COCCn1c(=O)[nH]c2cc(C(=O)N3CCN(c4cccc(Cl)c4)CC3)ccc2c1=O	LYPLA1 inh 51.9 | LYPLA1 conf inactive
CSc1ccccc1OCc1cc(C(=O)N2CCC(Oc3cccnc3)CC2)no1	LYPLA2 counter 35.5, LYPLA1 inh 35.6 | LYPLA1 conf 47.5 | LYPLA2 conf 38.8
O=c1oc(C2(O)CCCCC2)cc2ccc(/C=C/c3ccc(F)cc3)cc12	none (no result: Fam108B counter)
COC(=O)[C@]1(CC(C)C)N[C@H](c2ccc(-c3ccc(F)cc3)c(OC)c2)[C@@H]2C(=O)N(C)C(=O)[C@@H]21	none
CCOC(=O)C1CCN(c2ncnc3c2nnn3Cc2ccccc2Cl)CC1	LYPLA2 counter 48.4, LYPLA1 inh 28.0 | LYPLA1 conf 40.4 | LYPLA2 conf 53.6
O=C(c1ccc(S(=O)(=O)N2CCCCC2)cc1)N1CCN(CCN2C(=O)c3cccc4cccc(c34)C2=O)CC1	LYPLA2 counter 34.5, LYPLA1 inh 20.3 | LYPLA1 conf 42.2 | LYPLA2 conf 59.8
C=CCn1c(SCC(=O)N2CCCC2=O)nc2sc(CC)cc2c1=O	LYPLA2 counter 38, PME-1 inh 37, LYPLA1 inh 21 (no result: Fam108B counter) | LYPLA1 conf inactive | LYPLA2 conf inactive
COc1cccc(NC(=O)C2C3C=CC(C3)C2C(=O)O)c1 (stereo unspecified)	none
COc1ccc(C(=O)NC(=S)Nc2ccc(N3CCOCC3)cc2)cc1Cl	LYPLA2 counter 39, LYPLA1 inh 14 | LYPLA1 conf 25 | LYPLA2 conf 55
COc1ccc(C(=O)NC(=S)Nc2ccc(CN3CCOCC3)cc2)cc1Br	LYPLA2 counter 44, LYPLA1 inh 15 | LYPLA1 conf 22 | LYPLA2 conf 47
C/C(=N\Nc1nncc2ccccc12)c1cccc(OC(F)F)c1	none
CN(Cc1ccon1)Cc1cn(Cc2ccccc2)nc1-c1ccc2c(c1)OCO2	none
O=C(COc1ccc(Cl)cc1)N1CCN(Cc2ccc3c(c2)OCO3)CC1	LYPLA2 counter 34 | LYPLA2 conf 29
COc1ccc(NC(=O)C(=O)NCCC2CCCCN2S(=O)(=O)c2ccc(F)cc2)cc1 (stereo unspecified)	none
O=C(Nc1ccc(Cl)cc1)N1CCN(Cc2ccc3c(c2)OCO3)CC1	none
CCn1c(SCC(=O)NC2CCCC2)nnc1C(C)NC(=O)c1ccccc1Br (stereo unspecified)	none
CC(=O)c1ccc(OCc2cc(C(=O)N(C)CCOc3ccc(C)cc3)no2)cc1	LYPLA2 counter 26, LYPLA1 inh 20 | LYPLA1 conf 23 | LYPLA2 conf inactive
COc1cccc(NC(=O)CCC2CCN(C(=O)c3ccc(C(C)=O)s3)CC2)c1	LYPLA2 counter 27 | LYPLA2 conf 32
CCCCOC(=O)c1ccc(NC(=O)C(=O)NCc2ccncc2)cc1	LYPLA2 counter 35 | LYPLA2 conf 31

From PubChem BioAssay
